Test results published in PubChem BioAssay.

Tested on: Human papillomavirus type 1a protein E7 (residues 44-93)
Experiment: small molecules binding HPV E7 44-93 – biochemical, small-molecule microarray, residues 44-93, 635 nm fluorescence, primary screen (AID 1108);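 note: E7 fragment applied at 1 µg/mL in TBST for 1 h at 4 C; score combines spot fluorescence with its signal to noise ratio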
Details: fluorescence 635 nm, higher = more signal

| Structure (SMILES) | composite z-score |
| --- | --- |
| Cc1ccc(S[C@]2(C(=O)NCC(F)(F)F)CC(=O)N(Cc3cc(C(F)(F)F)cc(C(F)(F)F)c3)[C@@H]2c2ccc(CO)cc2)cc1 | -0.109 |
| COCCOC(=O)N1C(=O)[C@@]2(c3ccccc31)[C@H](c1ccc(O)cc1)N1[C@H](c3ccccc3)[C@H](c3ccccc3)OC(=O)[C@H]1[C@@H]2C(=O)N1CCN(c2ncccn2)CC1 | 1.29 |
| CCCCC(CC)C(O)C1C=CC2C(=O)N(c3ccccc3)C(=O)C2N1Nc1ccccc1F (stereo unspecified) | 1.41 |
| COC(=O)C/C=C/C[C@]1(O)C(=O)N(C)c2ccccc21 | 0.0938 |
| COCCOC(=O)N1C(=O)[C@@]2(c3cc(C#CCCO)ccc31)[C@H](c1ccc(OCCO)cc1)N1[C@H](c3ccccc3)[C@H](c3ccccc3)OC(=O)[C@H]1[C@@H]2C(=O)Nc1nc2ccccc2s1 | 0.281 |
| CC(C)c1ccc(NN2C(C(O)c3ccc(F)cc3)C=CC3C(=O)N(c4ccccc4)C(=O)C32)cc1 (stereo unspecified) | 1.44 |
| O=C1[C@H]2C=C(I)[C@H](C[C@@H]2OCCOCCO)[C@@]12CO2 | 0.496 |
| COC(=O)[C@@]1(Cc2ccc(F)cc2)[C@H]2c3cc(C(=O)N4CCCC4)n(CCc4c[nH]c5ccccc45)c3C[C@H]2CN1C(=O)c1ccccc1 | 1.42 |
| O=C1OCCC/C=C\[C@H]2OC34C=CCN(c5ccc6ccccc6c5)C(=O)[C@H]3N(CCO)C(=O)[C@@H]4C12 (stereo partly specified) | -0.983 |
| Cc1ccc(S[C@]2(C(=O)O)CC(=O)N(C3CCCCC3)[C@@H]2c2ccc(CO)cc2I)cc1 | 1.35 |
| CCCCC(CC)C(O)C1C=CC2C(=O)N(C)C(=O)C2N1Nc1ccccc1 (stereo unspecified) | 1.4 |
